Common to all, as to assay: NCI-60 one-dose screen, 48 h (100 = growth as untreated, 0 = no growth, -100 = all killed)
In one experiment the test system is BT-549 breast. As to conditions: 10 µM unless noted.
The next experiment has as its system MDA-MB-435 melanoma. The following applies: 10 µM unless noted.
The subject of the next experiment is SW-620 colon. As to conditions: 10 µM unless noted.
A further experiment deals with MCF7 breast. As to conditions: 10 µM.
Another experiment has as its system HCT-116 colon. The following applies: 10 µM unless noted.
Another experiment relates to HCC-2998 colon. The following applies: 10 µM unless noted.
A further experiment relates to KM12 colon. As to conditions: 10 µM unless noted.

About 83,000 compounds went through this panel and 20% of them were active in at least one assay; those are over-represented in the sample as a whole.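 Treatment: one concentration, 48 hours, 96-well format. Scoring: percent growth, with anything below 10 considered active.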 A number with no mark means an inactive call. Activity calls are given as the source filed them.

Consider `CCOC(=O)c1cnc2ccc(Cl)cc2c1NCCCN(C)C`, for which the growth in the experiment with BT-549 breast was 31.6%; with MDA-MB-435 melanoma, 19.6%; in the experiment with SW-620 colon, 14.6%; in the experiment on MCF7 breast, 7.48% (active); with HCT-116 colon, 12.4%; in the experiment with HCC-2998 colon it was -13.2% (active). Further, the growth with KM12 colon was 17.5%.

In the case of `Nc1nc(-c2ccccc2Br)nn1-c1nc2ccccc2s1`, the growth was 100% in the experiment on BT-549 breast; 95% in the experiment on MDA-MB-435 melanoma; 104% in the experiment on SW-620 colon; 78.4% in the experiment on MCF7 breast; 103% in the experiment on HCT-116 colon; 110% in the experiment with HCC-2998 colon. Besides, in the experiment on KM12 colon, the growth was 101%.

Regarding `COc1ccccc1CNC(=O)C1c2ccccc2C(=O)N(CC(C)C)C1c1cccs1` (centres undefined), the growth was 78.9% in the experiment with BT-549 breast; 71% with MDA-MB-435 melanoma; 78.6% with SW-620 colon; 66.4% with MCF7 breast; 59.9% with HCT-116 colon; 48.3% in the experiment on HCC-2998 colon. The growth in the experiment with KM12 colon is 32.7%.

As to `O=C1NC(=O)C(=Cc2cn(Cc3cn(Cc4ccc(Cl)cc4Cl)nn3)c3ccccc23)C(=O)N1`, the growth with BT-549 breast is 91.7%; in the experiment with MDA-MB-435 melanoma it was 94.9%; with SW-620 colon, 92.1%; with MCF7 breast it was 80%; in the experiment on HCT-116 colon it was 91.3%; in the experiment on HCC-2998 colon it was 117%. The growth with KM12 colon is 98.3%.

Take `O=C(NCc1ccco1)C1CN(c2ccc(Cl)cc2)N(c2ccc(Cl)cc2)C1=O` (centres undefined): the growth with BT-549 breast is 51.9%; in the experiment on MDA-MB-435 melanoma, -32.5% (active); with SW-620 colon, 28.6%; in the experiment with MCF7 breast, 14.2%; with HCT-116 colon it was 21.9%; with HCC-2998 colon it was 76.1%. Also, the growth in the experiment on KM12 colon is 22.3%.

`O=C(Nc1ccc(N2CCNCC2)cc1)c1[nH]ncc1Nc1cc(C2CC2)ncn1`: the growth in the experiment with BT-549 breast is 42.9%; in the experiment on MDA-MB-435 melanoma, 50.6%; with SW-620 colon, 33.1%; in the experiment with MCF7 breast, 37%; in the experiment on HCT-116 colon, 14.6%; in the experiment with HCC-2998 colon it was 46.3%. The growth with KM12 colon is 21.1%.

With `Cn1nc(C(C)(C)C)cc1NC(=O)Cc1ccc(/C=C2\C(=O)Nc3ccccc32)cc1`, the growth in the experiment on BT-549 breast is 35.4%; in the experiment with MDA-MB-435 melanoma it was 56%; in the experiment on SW-620 colon, 76.8%; in the experiment with MCF7 breast it was 19.2%; in the experiment on HCT-116 colon, 33.6%; in the experiment on HCC-2998 colon, 96.3%. Also, the growth in the experiment with KM12 colon is 21.7%.

`N#CC(C#N)=Cc1c(-c2ccccc2)[nH]c2ccccc12`: the growth in the experiment on BT-549 breast was 56%; in the experiment with MDA-MB-435 melanoma, 7.52% (active); in the experiment on SW-620 colon it was 21.1%; in the experiment with MCF7 breast, 15.7%; in the experiment on HCT-116 colon, 30.4%; in the experiment on HCC-2998 colon, 50.7%. Also, the growth with KM12 colon is 27.4%.

Consider `O=C1/C(=C\c2ccc[nH]2)c2ccccc2N1c1ccccc1`, for which the growth was 78.9% with BT-549 breast; 108% in the experiment with MDA-MB-435 melanoma; 97% in the experiment with SW-620 colon; 19.5% with MCF7 breast; 95.1% in the experiment on HCT-116 colon; 93.6% in the experiment on HCC-2998 colon. Besides, the growth in the experiment with KM12 colon is 95.7%.

`CCCCN1CCN(c2ccc3nc(-c4ccc5nc(-c6ccc(OC)c(OC)c6)[nH]c5c4)[nH]c3c2)CC1`: the growth in the experiment with BT-549 breast is -59% (active); in the experiment with MDA-MB-435 melanoma, -64.5% (active); in the experiment with SW-620 colon, -50.8% (active); with MCF7 breast, -67.2% (active); in the experiment with HCT-116 colon it was -80.2% (active); in the experiment with HCC-2998 colon, -70.2% (active). In the experiment on KM12 colon, the growth is -53.5% (active).

For the compound `COc1ccc(-c2cn[nH]c2-c2ccc(OC)c(O)c2)cc1`, the growth in the experiment on BT-549 breast is 74.1%; with MDA-MB-435 melanoma, 3.35% (active); with SW-620 colon, 38%; with MCF7 breast, 35.4%; with HCT-116 colon it was 61.4%; with HCC-2998 colon it was 85.8%. Further, in the experiment with KM12 colon, the growth was 44.8%.

For `C#CCn1cc(C=C2C(=O)N(C)C(=O)N(C)C2=O)c2cc(Cl)ccc21`, the growth in the experiment with BT-549 breast is 116%; in the experiment on MDA-MB-435 melanoma, 103%; in the experiment on SW-620 colon, 99.5%; in the experiment with MCF7 breast it was 100%; in the experiment with HCT-116 colon, 109%; in the experiment with HCC-2998 colon, 112%. The growth in the experiment with KM12 colon was 104%.

With `CCOC(=O)c1cc2c(n1Cc1cc(OC)cc(OC)c1)-c1oncc1CCC2`, the growth in the experiment with BT-549 breast is 25.2%; in the experiment with MDA-MB-435 melanoma, -24.9% (active); with SW-620 colon it was 24.7%; with MCF7 breast, 12.5%; in the experiment on HCT-116 colon, 15.1%; in the experiment on HCC-2998 colon, 19.3%. In the experiment on KM12 colon, the growth was 19.1%.

As for `Nc1no[n+]([O-])c1-c1nnc2c(n1)-c1ccccc1C2=O`, the growth was 80.8% with BT-549 breast; 18.8% in the experiment on MDA-MB-435 melanoma; 29.9% in the experiment with SW-620 colon; -48.9% (active) in the experiment on MCF7 breast; 1.78% (active) with HCT-116 colon; 68.1% in the experiment on HCC-2998 colon. The growth with KM12 colon was 73.1%.

For the compound `Oc1c(CN2CCN(c3ccccc3F)CC2)cc(Br)c2cccnc12`, the growth is -53.8% (active) with BT-549 breast; -48.3% (active) in the experiment on MDA-MB-435 melanoma; -13.5% (active) with SW-620 colon; 9.33% (active) with MCF7 breast; -36.4% (active) in the experiment with HCT-116 colon; 30.7% with HCC-2998 colon. Moreover, the growth with KM12 colon is 0.135% (active).

In the case of `CCCCCCn1c(=N)n(CC(O)COc2cccc(C)c2)c2ccccc21` (centres undefined), the growth with BT-549 breast is 36.6%; in the experiment with MDA-MB-435 melanoma, -77.3% (active); in the experiment with SW-620 colon it was -65.9% (active); in the experiment on MCF7 breast, -51.6% (active); in the experiment with HCT-116 colon it was -33.8% (active); in the experiment on HCC-2998 colon, -87.1% (active). Also, the growth in the experiment on KM12 colon is -43.8% (active).

For `COc1ccccc1N1C(=N)S/C(=C\c2ccc(OCc3ccccc3F)cc2)C1=O`, the growth is 97.4% in the experiment with BT-549 breast; 90.4% with MDA-MB-435 melanoma; 88.1% in the experiment with SW-620 colon; 33% in the experiment on MCF7 breast; 67.8% in the experiment on HCT-116 colon; 109% with HCC-2998 colon. In addition, the growth with KM12 colon is 71.2%.

The record behind these values is PubChem BioAssay (NCI).
